Results reported in PubChem BioAssay (NCATS).
Records with an inconclusive call do not appear. Active and inactive are the calls of the source. Calls follow the shape of the dose curve; as a rule, active = well fitted curve in the direction sought with a large enough effect; inconclusive = small, poorly fitted or top-dose-only effect, or another doubt; inactive = no such curve, though single readings can be large; an effect the other way counts as inactive or inconclusive. Starred links: 1 amine or outer side, 2 acyl side, 3 side chain; linkers in the order of their positions; H or OH if unused. Positions of bridges follow the written chain, without caps; N, C: chain ends. Non-standard residues stand in square brackets, D forms with d. Residues, ends and D or L forms follow the SMILES beside them. ξ: configuration not given here. *: point of attachment. X3 = C[C@@H](Oc1ccc([C@H](N[*:1])C(=O)[*:2])cc1)[C@]1(/C=C\C(=O)[*:3])CO1; d(aIle) = CC[C@H](C)[C@@H](N)C(=O)O; X2 = CC(C)[C@@H](O)C(C)C(=O)*; ξNMeF = CNC(Cc1ccccc1)C(=O)O; ξT = CC(O)C(N)C(=O)O; ξS = NC(CO)C(=O)O

How the values were obtained:
[1] = HPAF-II 24hr Apoptosis Induction qHTS against the NCATS CANVASS Library (AID 1347356)
Method in brief: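 Apoptosis induction in HPAF-II pancreatic cancer cells is measured as caspase-3/7 luminescence after a 24-hour exposure to compounds.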

[2] = HEK293 18hr Apoptosis Induction qHTS against the NCATS CANVASS Library (AID 1347357)
Method in brief: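 Luminescent caspase-3/7 signal is measured in HEK293 cells exposed for 18 hours to an 11-point concentration series; doxorubicin serves as the plate control.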

[3] = HPAF-II 12hr Apoptosis Induction qHTS against the NCATS CANVASS Library (AID 1347358)
Method in brief: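 Apoptosis in HPAF-II pancreatic cancer cells is scored as caspase 3/7 luminescence following a 12-hour exposure to an 11-point compound series.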

[4] = HEK293 24hr Apoptosis Induction qHTS against the NCATS CANVASS Library (AID 1347359)
Method in brief: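 HEK293 cells, 500 per well, exposed to an 11-point compound series for 24 hours at 37 degrees C. Caspase 3/7 activity read by Caspase-Glo luminescence (DEVD substrate) after 15 min at room temperature.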

[5] = HPAF-II 18hr Apoptosis Induction qHTS against the NCATS CANVASS Library (AID 1347360)
Method in brief: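 Apoptosis was scored as caspase-3/7 activity in HPAF-II pancreatic cancer cells treated 18 hours with an 11-point concentration series.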

[6] = molecular target: Luciferin 4-monooxygenase (Photinus pyralis) (UniProt P08659); assay: Firefly luciferase counterscreen qHTS: Assay Interference Panel against the NCATS CANVASS Library (AID 1347363); also: potency is read from the fitted curve at half-maximal effect
Chain of Luciferin 4-monooxygenase (Photinus pyralis) (P08659 whole entry, looked up): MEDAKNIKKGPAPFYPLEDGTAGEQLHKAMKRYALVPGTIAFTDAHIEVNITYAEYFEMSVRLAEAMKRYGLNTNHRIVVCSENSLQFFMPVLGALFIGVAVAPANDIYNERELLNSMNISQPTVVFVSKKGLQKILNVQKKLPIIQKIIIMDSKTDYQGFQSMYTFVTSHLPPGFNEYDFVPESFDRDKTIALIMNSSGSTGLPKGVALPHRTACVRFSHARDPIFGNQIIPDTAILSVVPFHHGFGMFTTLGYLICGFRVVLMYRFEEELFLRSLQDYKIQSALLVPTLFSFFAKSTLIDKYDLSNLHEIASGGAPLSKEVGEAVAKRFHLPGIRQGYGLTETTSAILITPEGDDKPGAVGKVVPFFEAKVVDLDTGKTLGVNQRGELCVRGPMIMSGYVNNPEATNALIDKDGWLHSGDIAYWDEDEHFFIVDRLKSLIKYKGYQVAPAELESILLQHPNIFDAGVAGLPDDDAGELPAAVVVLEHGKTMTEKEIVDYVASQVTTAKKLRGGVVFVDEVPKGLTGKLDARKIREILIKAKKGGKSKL
Method in brief: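 Purified P. pyralis luciferase (0.04 ug/mL, 4x reagent) added to Tris-acetate buffer with 0.013 mM D-luciferin, 0.013 mM ATP and 13.3 mM Mg-acetate; compounds preincubated 15 min, then luminescence read after 5 min, RT.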

[7] = qHTS for ATAD5 Agonist screened against the NCATS CANVASS Library (AID 1347367);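 also: luciferase reporter driven by ATAD5 which rises upon DNA damage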
Method in brief: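 Step one plated reporter cells and let them acclimate 5hr. Step two pinned compounds with MMS as positive and 0.46% DMSO as negative control. After 16hr incubation, fluorescence viability then luminescence were read.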

[8] = J3T Cancer Cell Toxicity qHTS against the NCATS CANVASS Library (AID 1347371); also: potency is read from the fitted curve at half-maximal effect
Method in brief: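 Viability of the J3T glioma line from dog is scored by ATP luminescence after a 72 hr incubation with natural products.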

[9] = molecular target: Nuclear receptor subfamily 1 group I member 3 (Homo sapiens) (UniProt Q14994); assay: qHTS for Constitutive Androstane Receptor (CAR) Agonist screened against the NCATS CANVASS Library (AID 1347373);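 also: every well also contained 1.5 µM PK11195 alongside the test compound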; also: potency is read from the fitted curve at half-maximal effect
Chain of Nuclear receptor subfamily 1 group I member 3 (Homo sapiens) (Q14994 whole entry, looked up): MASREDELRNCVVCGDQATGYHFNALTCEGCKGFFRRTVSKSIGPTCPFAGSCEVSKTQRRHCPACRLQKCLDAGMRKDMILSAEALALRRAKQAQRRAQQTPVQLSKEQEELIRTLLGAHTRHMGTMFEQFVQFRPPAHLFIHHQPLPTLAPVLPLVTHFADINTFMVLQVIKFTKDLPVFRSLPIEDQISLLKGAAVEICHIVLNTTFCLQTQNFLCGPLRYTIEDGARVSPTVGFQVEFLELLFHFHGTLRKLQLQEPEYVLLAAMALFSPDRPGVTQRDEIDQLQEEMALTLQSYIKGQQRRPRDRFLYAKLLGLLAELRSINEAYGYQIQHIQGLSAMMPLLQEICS
Method in brief: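 CAR agonism is scored as CYP2B6-promoter luciferase induction in a double-stable transfected HepG2 line, where 1.5uM PK11195 is included in each well. Compounds were tested over a 24hr exposure.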

[10] = 10-beta competent E. coli microbial cell viability qHTS against the NCATS CANVASS Library (AID 1347376); also: series mostly up to about 46 µM
Method in brief: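 Cytotoxicity toward competent E. coli is scored from cellular ATP content via BacTiter-Glo luminescence following overnight compound exposure at 37C, 5% CO2.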

[11] = qHTS for H2AX Agonists against the NCATS CANVASS Library (AID 1347378);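 also: phospho-H2AX S139 level in CHO-K1 lysates by TR-FRET emission ratio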
Method in brief: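 Following overnight seeding, CHO-K1 cells are incubated with a concentration series of compound for 3 hr at 37C (final DMSO 0.76%). Cells are then lysed, detection antibodies added, and emission ratio 665/620 nm recorded after 24 hr at room temperature.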

[12] = Inflammasome Signaling qHTS Counterscreen: IL-1-beta AlphaLISA counterscreen against the NCATS CANVASS Library (AID 1347381);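 also: cell-free check with purified IL-1β in medium and no THP-1 cells; series mostly up to about 57 µM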
Method in brief: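 To flag interference with the AlphaLISA read-out, a known amount of purified IL-1-beta (4 pg) replaced cell supernatant. Detection used anti-IL-1-beta acceptor beads, biotinylated antibody and streptavidin donor beads at room temperature.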

[13] = Cytotoxicity qHTS for assessment of Hepg2 cells membrane integrity screened against the NCATS CANVASS Library (AID 1347387)
Method in brief: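 Fluorescence proportional to lysed-cell number, from LDH leaking out of HepG2 cells exposed 5 hr at 37C to 0.59 nM - 46 uM compound (11-point qHTS), is measured after 10 min with CytoTox-ONE.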

[14] = qHTS for activators of dead-cell proteases activity screened against the NCATS CANVASS Library (AID 1347392);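 also: luminescence from protease leaking out of membrane-damaged cells cleaving impermeant substrate; rising signal means more cytotoxicity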
Method in brief: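 HepG2 cells, 2000/well, attached 18 h at 37C, then exposed to compounds (11-point qHTS) for 5 h. Dead-cell protease release read as luminescence from cell-impermeant AAF-aminoluciferin substrate after 15 min at room temperature.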

[15] = Redox Reaction Profiling qHTS: Assay Interference Panel against the NCATS CANVASS Library (AID 1347401)
Method in brief: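 Compounds in 11-point series incubated with 5 uM resazurin and 200 uM DTT in 50 mM HEPES pH 7.3, 50 mM NaCl. Resorufin fluorescence (Ex 525/Em 598) read before and after 15 min in the dark.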

Measured: Potency

c1ccc2nc3c(cc2c1)[nH]c1ccccc13
active: [6] 1.72 µM | [9] 18.6 µM
inactive: all other assays above

CC[C@H](C)[C@H]1NC(=O)[C@@H](NC(=O)C(C)[C@H](O)C(C)C)[C@@H](C)OC(=O)C2COC(=O)CNC(=O)/C=C\[C@]3(CO3)[C@@H](C)Oc3ccc(cc3)[C@H](NC1=O)C(=O)N(C)C(Cc1ccccc1)C(=O)NC(C(C)O)C(=O)N2 (stereo not given in full) (X2-T[d(aIle)][X3][ξNMeF][ξT][ξS]; ester 1-C; linker 3-6 via G)
inactive: all assays above

C=C[C@]12C=CCN3CC[C@@]4(c5ccccc5NC(=O)[C@@H]4C1)[C@@H]32
inactive: all assays above

C[C@]12CC(O)C3[C@@H](CCC4C[C@@H](O)CC[C@@]43CO)[C@@]1(O)CC[C@@H]2C1=CC(=O)OC1 (stereo not given in full)
active: [8] 14.8 µM
inactive: all other assays above

CCCCC1CC[C@H]2CCCC(CCC)N12 (stereo not given in full)
inactive: all assays above

C[C@]12CC(O)C3[C@@H](CC[C@@H]4C[C@@H](O)CC[C@]34CO)[C@@]1(O)CC[C@@H]2C1=CC(=O)OC1 (stereo not given in full)
active: [8] 10.5 µM
inactive: all other assays above

C=C[C@H]1CN2CCc3c([nH]c4cccc(OC)c34)[C@@H]2C[C@@H]1/C(=C\OC)C(=O)OC
inactive: all assays above
